Compound activity as filed in PubChem BioAssay.
mHTT CaM bind: inhibitors of human mutant huntingtin-calmodulin interaction; P42858; AlphaScreen His-mHTT/GST-CaM binding, luminescence; inhibition, % at 15 µM; 3.6% of 190,000 active; AID 1671202
Target sequence (P42858 whole entry, looked up, change not shown): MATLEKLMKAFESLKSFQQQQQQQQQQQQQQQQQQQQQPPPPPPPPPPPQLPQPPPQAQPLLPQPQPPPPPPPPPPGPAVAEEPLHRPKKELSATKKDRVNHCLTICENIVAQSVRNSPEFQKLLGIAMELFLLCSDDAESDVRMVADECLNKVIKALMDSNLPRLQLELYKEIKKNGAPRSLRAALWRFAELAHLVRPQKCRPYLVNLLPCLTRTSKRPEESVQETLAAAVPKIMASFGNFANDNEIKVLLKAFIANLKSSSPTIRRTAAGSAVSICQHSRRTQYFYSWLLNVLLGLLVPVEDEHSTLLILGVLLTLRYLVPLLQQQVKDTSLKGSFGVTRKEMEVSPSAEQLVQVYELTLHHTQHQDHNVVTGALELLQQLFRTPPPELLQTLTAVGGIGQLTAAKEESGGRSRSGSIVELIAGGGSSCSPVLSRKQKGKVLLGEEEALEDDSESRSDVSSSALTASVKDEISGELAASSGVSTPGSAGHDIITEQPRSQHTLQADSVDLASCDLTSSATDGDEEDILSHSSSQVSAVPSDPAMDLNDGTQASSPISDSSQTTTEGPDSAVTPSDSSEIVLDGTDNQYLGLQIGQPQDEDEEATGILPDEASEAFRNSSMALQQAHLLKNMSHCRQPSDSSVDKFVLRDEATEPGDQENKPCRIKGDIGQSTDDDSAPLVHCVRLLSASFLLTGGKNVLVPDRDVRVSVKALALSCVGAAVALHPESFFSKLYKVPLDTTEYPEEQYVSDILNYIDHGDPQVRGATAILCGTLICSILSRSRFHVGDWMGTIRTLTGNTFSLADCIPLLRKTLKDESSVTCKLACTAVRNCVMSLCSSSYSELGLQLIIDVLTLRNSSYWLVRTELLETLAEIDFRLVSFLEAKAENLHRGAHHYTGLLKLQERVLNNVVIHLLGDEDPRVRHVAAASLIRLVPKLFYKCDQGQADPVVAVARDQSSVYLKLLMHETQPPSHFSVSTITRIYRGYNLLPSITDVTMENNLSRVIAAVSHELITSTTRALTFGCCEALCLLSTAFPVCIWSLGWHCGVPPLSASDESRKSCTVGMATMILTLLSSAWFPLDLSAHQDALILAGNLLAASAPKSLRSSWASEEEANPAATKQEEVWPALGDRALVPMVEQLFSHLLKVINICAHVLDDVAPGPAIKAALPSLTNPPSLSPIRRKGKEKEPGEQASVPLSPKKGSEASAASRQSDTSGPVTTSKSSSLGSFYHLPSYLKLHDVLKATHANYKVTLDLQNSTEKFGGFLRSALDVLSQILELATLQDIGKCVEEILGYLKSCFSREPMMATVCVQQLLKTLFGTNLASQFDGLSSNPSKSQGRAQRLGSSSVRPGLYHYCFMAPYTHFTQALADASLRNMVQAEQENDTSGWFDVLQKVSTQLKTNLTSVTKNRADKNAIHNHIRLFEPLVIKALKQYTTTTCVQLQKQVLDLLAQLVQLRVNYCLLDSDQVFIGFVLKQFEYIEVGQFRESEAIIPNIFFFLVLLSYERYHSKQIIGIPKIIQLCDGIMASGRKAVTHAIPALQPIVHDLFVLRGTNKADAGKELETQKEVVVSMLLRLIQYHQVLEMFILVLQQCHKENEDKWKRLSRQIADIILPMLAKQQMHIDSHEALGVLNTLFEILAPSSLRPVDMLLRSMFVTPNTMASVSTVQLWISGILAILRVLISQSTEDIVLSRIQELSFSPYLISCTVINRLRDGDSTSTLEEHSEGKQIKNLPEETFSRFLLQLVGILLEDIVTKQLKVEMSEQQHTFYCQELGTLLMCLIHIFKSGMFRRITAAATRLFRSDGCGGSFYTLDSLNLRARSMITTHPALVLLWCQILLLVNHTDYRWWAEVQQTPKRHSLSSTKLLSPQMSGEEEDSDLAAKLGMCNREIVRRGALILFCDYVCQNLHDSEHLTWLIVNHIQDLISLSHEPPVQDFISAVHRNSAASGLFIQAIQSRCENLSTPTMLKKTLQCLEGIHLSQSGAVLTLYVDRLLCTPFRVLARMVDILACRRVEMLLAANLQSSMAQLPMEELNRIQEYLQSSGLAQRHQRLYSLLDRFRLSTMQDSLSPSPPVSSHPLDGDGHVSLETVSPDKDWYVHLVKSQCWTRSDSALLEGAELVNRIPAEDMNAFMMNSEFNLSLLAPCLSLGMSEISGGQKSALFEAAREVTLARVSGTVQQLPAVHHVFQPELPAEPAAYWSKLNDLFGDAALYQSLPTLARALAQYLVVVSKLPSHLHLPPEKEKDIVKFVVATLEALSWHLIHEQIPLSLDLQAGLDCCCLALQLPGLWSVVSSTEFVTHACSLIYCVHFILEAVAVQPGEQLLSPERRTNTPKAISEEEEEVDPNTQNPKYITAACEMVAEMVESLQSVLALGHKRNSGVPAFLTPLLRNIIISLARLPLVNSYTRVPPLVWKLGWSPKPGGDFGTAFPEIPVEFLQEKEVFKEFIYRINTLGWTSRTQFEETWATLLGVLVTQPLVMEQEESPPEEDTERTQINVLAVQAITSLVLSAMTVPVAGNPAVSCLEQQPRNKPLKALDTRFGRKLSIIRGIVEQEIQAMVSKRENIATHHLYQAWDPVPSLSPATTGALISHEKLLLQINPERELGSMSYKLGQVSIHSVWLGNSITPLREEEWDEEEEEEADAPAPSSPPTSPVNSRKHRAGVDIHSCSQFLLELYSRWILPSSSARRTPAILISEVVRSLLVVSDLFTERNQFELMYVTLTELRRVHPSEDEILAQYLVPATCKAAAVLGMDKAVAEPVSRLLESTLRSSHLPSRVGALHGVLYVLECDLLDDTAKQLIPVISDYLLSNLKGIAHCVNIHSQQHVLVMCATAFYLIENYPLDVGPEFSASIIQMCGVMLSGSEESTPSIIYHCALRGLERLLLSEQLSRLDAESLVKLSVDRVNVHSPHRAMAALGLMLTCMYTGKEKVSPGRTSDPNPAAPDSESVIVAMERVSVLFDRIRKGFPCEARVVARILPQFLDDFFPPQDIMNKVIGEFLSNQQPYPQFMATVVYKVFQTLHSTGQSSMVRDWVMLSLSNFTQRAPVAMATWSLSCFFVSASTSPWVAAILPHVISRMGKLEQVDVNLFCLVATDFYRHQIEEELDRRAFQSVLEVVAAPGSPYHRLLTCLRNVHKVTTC
Pf apPOL inh: Pf-apPOL DNA polymerase inhibition; 0.25% of 210,000 active; AID 1794808; Recombinant Pf-apPOL, molecular beacon fluorescence, 1.5 h; inhibition, % at 10 µM
Numbers stand for hits; i = inactive; nt = no result shown. Compounds with a hit are over-represented: about 3.6% of the library has one in this group of screens. Cut-off read from the data, not from the text of the source: active = inhibition above about 50%; inactive = the rest.

SMILES | mHTT CaM bind | Pf apPOL inh
COc1ccc(OC)c(S(=O)(=O)n2nnc3ccccc32)c1 | 100 | i
CN(Cc1ccccc1)C(=O)C1CC(c2ccc(F)cc2)=NO1 (stereo unspecified) | i | i
COc1cccc(CNS(=O)(=O)c2cc3c(s2)CCN(C(C)=O)C3)c1 | i | i
Cc1ccccc1CN1C(=O)CSc2ccc(C(=O)N3CCC4(CC3)OCCO4)cc21 | i | i
CC(C)COc1ccc(C(=O)N/C(=C/c2ccc3c(c2)OCO3)C(=O)O)cc1 | i | i
Cc1ccsc1C(=O)N1CCCC(c2nc(CCNC(=O)C(C)C)cs2)C1 (stereo unspecified) | i | i
O=C(c1ccc(OCC2CCCN(C(=O)C3CCCCC3)C2)cc1)N1CCCCC1 (stereo unspecified) | i | i
COc1ccccc1NC(=O)Cn1c(C)nc2c(c1=O)CCN(Cc1ccccc1)C2 | i | i
CC(C)c1ccc(NC(=O)C2OC3OC(C)(C)OC3C3OC(C)(C)OC23)cc1 (stereo unspecified) | i | i
C=CCn1c(N=Cc2ccc(Cl)cc2)nc2ccccc21 | i | i
FC(F)(F)c1cc(N2CCOCC2)c2cccc(Cl)c2n1 | nt | i
CC[C@@H]1C(=O)[C@H](Cc2ccccc2)[C@H]2CCCC(=O)N3CC[C@@H]1[C@@H]23 | i | i
CCN1c2cc(Cl)ccc2C(=O)NC12CCN(C(=O)NCc1ccc(C)cc1)CC2 | i | i
Cc1cccc(-c2cc3n(n2)CCCN(C(=O)c2ccncc2)C3)c1 | i | i
COc1cc(/C=C/c2ccc3cccc(O)c3n2)c(Br)cc1O | i | i
COc1cc(OC)cc(C(=O)Nc2nc(-c3ccccn3)cs2)c1 | 100.0 | i
Cn1nc(C2CC2)cc1NC(=O)CN1C(=O)c2ccccc2C1=O | nt | i
COc1ccc(NC(=O)C(N)=O)c(OC)c1 | i | i
Cc1ccc(N(CN2C(=O)c3ccc([N+](=O)[O-])cc3C2=O)C(=O)c2ccccc2F)cc1 | i | i
CCOCC(=O)N1CCC(O)(c2ccccc2)C(N2CCCC2)C1 (stereo unspecified) | i | i
CC(C)NCC(O)COCC12CC3CC(CC(C3)C1)C2 (stereo unspecified) | i | i
CCNC(=O)c1cc2sc(C)cc2n1CC | i | i
CN(C)CCNC(=O)c1ccc(S(=O)(=O)N2CCCC2)cc1 | i | 54.9
CCCC(=O)NC(c1ccc(F)cc1)c1ccc2cccnc2c1O (stereo unspecified) | 100.0 | i
COc1ccc(-c2csc(/C(C#N)=C/c3ccco3)n2)cc1 | i | i
SMILES | mHTT CaM bind | Pf apPOL inh
Cc1ccc(-n2[nH]c(=O)c(C=c3c(C)c(C#N)c4nc5ccccc5n4c3=O)c2O)cc1C | i | i
CC(=O)c1ccc(NC(=O)c2ccc([N+](=O)[O-])c(C)c2)cc1 | i | i
O=C1OC(c2ccc(Cl)cc2Cl)=N/C1=C\c1ccccc1[N+](=O)[O-] | i | i
CCOc1cc2c(cc1OCC)C1C(C(=O)Nc3cc(C)ccn3)c3ccccc3C(=O)N1CC2 (stereo unspecified) | 51 | i
Cc1cccc(NC(=O)CN2CCC(c3nc(-c4cccc(F)c4)no3)CC2)c1 | i | i
N#Cc1c(N)nc(SCC(=O)c2ccccc2)c(C#N)c1-c1ccc(O)cc1 | 62.0 | i
COc1ccc2c(c1)Nc1ccccc1S2 | 63 | nt
CCOc1ccccc1NC(=O)C1(C)Oc2cccnc2N(CC)C1=O (stereo unspecified) | i | i
CC(C)(C)N=C1Nc2ccccc2CNC12CCN(C(=O)Cc1cccs1)C2 (stereo unspecified) | i | i
COc1ccccc1CC(=O)N1CCCC2(C1)Nc1ccccc1NC2=NC(C)(C)C (stereo unspecified) | 59.0 | i
CCCn1ccc2sc(C)c(C(=O)N3CCN(c4ccc(F)cc4)CC3)c2c1=O | 60.4 | i
Cc1cc(C)nc(NS(=O)(=O)c2ccc(NC(=O)c3ccc(F)c(F)c3)cc2)n1 | i | i
O=c1[nH]c2ccc(Br)cc2c(-c2ccccc2)c1C1=NOC(c2ccccc2)C1 (stereo unspecified) | i | i
COc1ccccc1N(CC(=O)Nc1ccc(Br)c(C)c1)S(C)(=O)=O | 69 | i
Cn1c(C(=O)N2CCCCC2)cc2c1CCN(Cc1cccc(F)c1)C2 | i | i
Cc1ccc(-c2cc(C(=O)N3CCN(c4ccccn4)CC3)c(C)[nH]2)cc1C | 98 | i
O=[N+]([O-])c1cc2c(cc1C=Nc1ccc(Nc3ccccc3)cc1)OCO2 | 85 | i
Cc1ccc(-n2cc(C(=O)N3CCN(c4ccccc4)CC3)c3ccccc3c2=O)cc1C | 74.0 | i
CCc1c(C)c(C#N)c2nc3ccccc3n2c1NCCCN(C)C | i | 60.0
COc1ccc(C2C=C(c3ccc(Cl)cc3)Nc3ncnn32)c(OC)c1OC (stereo unspecified) | 89 | i
CCC(C)NC(=O)C1CCN(Cc2cn(CC)c3ccc(OC)cc23)CC1 (stereo unspecified) | i | i
O=C1c2ccccc2-c2onc3c(Br)cc(Br)c1c23 | i | i
COc1ccccc1NC(=O)c1c(NCc2ccncc2)sc2c1CCC(C)C2 (stereo unspecified) | 100 | i
O=c1oc2cc([N+](=O)[O-])ccc2nc1C=C(O)c1ccc(Br)cc1 | i | i
CC(=O)Nc1ccc(S(=O)(=O)Nc2ccc(Oc3ccccc3)cc2)cc1 | 87 | i
SMILES | mHTT CaM bind | Pf apPOL inh
Cn1ncc(N2CCCC(C(=O)N3CCN(c4ccccc4Cl)CC3)C2)cc1=O (stereo unspecified) | i | i
COc1ccc(-c2cc3nc4c(c(=O)n3[nH]2)CN(C(=O)c2n[nH]c3ccccc23)CC4)cc1 | i | i
COc1ccc(OC)c(NC(=O)C2CN(S(=O)(=O)C3CC3)CC23CCCCC3)c1 (stereo unspecified) | i | i
O=C1OC(C2(Br)C(=O)c3ccccc3C2=O)C(Br)=C1Br (stereo unspecified) | i | i
COc1cc(CNc2cc(OC)c(OC)c(OC)c2)c([N+](=O)[O-])cc1OC | i | i
O=[N+]([O-])c1cc(C=Nc2c(-c3ccco3)nc3ccccn23)c(Cl)cc1Cl | i | i
COc1cc(S(=O)(=O)N2CCN(c3ccc(C)c(C)c3)CC2)c(OC)cc1Br | 59 | i
COc1ccc(-c2nc3s/c(=C4/C(=O)N(C)c5ccccc54)c(=O)n3n2)cc1 | i | i
Cc1ccc(Br)c(N2C(=O)Nc3cc(Cl)c(Cl)cc3N2O)c1 | i | i
CCc1ccc(C2=CC(c3ccc(OC)c(OC)c3OC)n3ncnc3N2)cc1 (stereo unspecified) | i | i
N#CC1=C(S)NC(O)(c2ccccc2)C([n+]2cccc3cc(Cl)ccc32)C1c1cccnc1 (stereo unspecified) | 59 | i
Cc1noc(NS(=O)(=O)c2ccc(N/C=C/C(=O)c3ccc(Br)cc3)cc2)c1C | i | i
COc1ccc(NS(=O)(=O)c2ccc(NC(=O)c3ccccc3Cl)cc2)cc1 | i | i
CSc1ccc(CNC(=O)C2CCCN(C(=O)c3ccccc3F)C2)cc1 (stereo unspecified) | i | i
O=C(NCc1ccc2c(c1)OCO2)C1CCc2sc(C(=O)N3CCCC3)cc2C1 (stereo unspecified) | i | i
COc1ccccc1N1CCN(C(=O)CCC(=O)N2CCN(c3ccccc3OC)CC2)CC1 | i | i
O=C(Nc1ccc2c(c1)Cc1ccccc1-2)c1ccc2ccccc2n1 | i | i
Cc1cc(C)cc(C(=O)NC2CCc3[nH]c4ccc(Br)cc4c3C2)c1 (stereo unspecified) | i | i
N#CC1=C(N)OC(c2ccccc2)=C(n2cncn2)C1c1ccc(Cl)cc1Cl (stereo unspecified) | i | i
Cc1ccc(N=Cc2cc3c(cc2[N+](=O)[O-])OCO3)cc1Br | 69 | i
Cc1ccc(NCc2ccc([N+](=O)[O-])cc2)cc1C | 60.5 | i
CCOC(=O)CCCNC(=O)O[C@@H]1C[C@H]2C[C@@H]1[C@H]1CCCCN1C2 | 85 | i
O=C1c2ccccc2C(=O)c2c1oc1c3c(ccc21)OCN(CCCn1ccnc1)C3 | 100 | i
O=C(CN1C(=O)CSc2ccccc21)NCc1ccccn1 | i | i
